According to the supplement of paper PMC10849652:
Targets with a hit are over-represented here; the source holds about 7,900 in all. About 0.6% of all pairs of compound and target were hits.

How the values were obtained:
Experiment in all cases: log2 fold change, soluble protein after heating vs DMSO (PISA); higher = thermal stabilisation; K562 cells, 10 uM, 30 min; active = over 0.2 and 3.5 SD of the protein, either way, in both replicates (recomputed)
erlotinib = compound: C#Cc1cccc(Nc2ncnc3cc(OCCOC)c(OCCOC)cc23)c1 [erlotinib]
Summary of the method: (§1)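 Aliquots of K562 cells (2×10^6 cells/mL) treated with 10 μM compound for 30 min were heated for 3 min over 48°C-58°C. After pooling and extraction in PBS with 0.5% NP-40 at 4°C, soluble protein from a 21,000xg, 90 min spin was quantified by TMTpro 16plex LC-MS/MS with channel sums equalised. Thermal stability is expressed against control samples, from duplicates, as a log2 fold change.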

[1] = compound: C/C(=N\NC(=O)C1=CC(=CC=C1)S(=O)(=O)N2CCOCC2)/C3=C(C=CC(=C3)Cl)O
Summary of the method: as §1

[2] = compound: C1=CC(=C(C=C1Cl)C2=NC3=NC=CN=C3C(=N2)NC4=CC=NC=C4)F
Summary of the method: as §1

[3] = compound: C1=CC(=CC=C1C2=NC3=C(N2)C=C(C=C3)C(=O)N)OC4=CC=C(C=C4)Cl
Summary of the method: as §1

[4] = compound: C1=CC2=C(C=CC(=C2)/C=C\3/C(=O)NC(=NCC4=CC=CS4)S3)N=C1
Summary of the method: as §1

[5] = compound: C1=CC2=NC=CN=C2C=C1/C=C/3\C(=O)NC(=O)S3
Summary of the method: as §1

[6] = compound: C1=CC=C(C=C1)C2=NC(=C(N2)C3=CC=NC=C3)C4=CC(=C(C=C4)Cl)O
Summary of the method: as §1

[7] = compound: C1=CC=C2C(=C1)C3=NNC4=CC=CC(=C43)C2=O
Summary of the method: as §1

[8] = compound: C1CCN(C1)C(=O)NC2=CC=CC(=C2)NC3=NC=C(C(=N3)NCCC4=CN=CN4)Br
Summary of the method: as §1

[9] = compound: C1CN(CCC1(CC2=CC=C(C=C2)Cl)N)C3=NC=NC4=C3C=CN4
Summary of the method: as §1

IRAK-1-4 Inhibitor I = compound: C1COCCN1CCN2C3=CC=CC=C3N=C2NC(=O)C4=CC(=CC=C4)[N+](=O)[O-] [IRAK-1-4 Inhibitor I]
Summary of the method: as §1

ibrutinib = compound: C=CC(=O)N1CCC[C@@H](n2nc(-c3ccc(Oc4ccccc4)cc3)c3c(N)ncnc32)C1 [ibrutinib]
Summary of the method: as §1

[10] = compound: CC(=O)c1cnc2ccc(-c3cc(Cl)c(O)c(Cl)c3)nc2c1N[C@H]1CC[C@H](CN(C)C)CC1
Summary of the method: as §1

ralimetinib = compound: CC(C)(C)Cn1c(N)nc2ccc(-c3[nH]c(C(C)(C)C)nc3-c3ccc(F)cc3)nc21 [ralimetinib]
Summary of the method: as §1

[11] = compound: CC(C)(O)CC(=O)NCCn1ccc2ncnc(Nc3ccc(Oc4cccc(C(F)(F)F)c4)c(Cl)c3)c21
Summary of the method: as §1

[12] = compound: CC(C)C1=C2N=C(C=C(N2N=C1)NCC3=CC=CC=C3)NCCCCCCN
Summary of the method: as §1

[13] = compound: CC(C)C[C@@H](C=O)NC(=O)[C@H](CC(C)C)NC(=O)[C@H](CC(C)C)NC(=O)OCc1ccccc1
Summary of the method: as §1

pinometostat = compound: CC(C)N(C[C@H]1O[C@@H](n2cnc3c(N)ncnc32)[C@H](O)[C@@H]1O)[C@H]1C[C@@H](CCc2nc3cc(C(C)(C)C)ccc3[nH]2)C1 [pinometostat]
Summary of the method: as §1

[14] = compound: CC1=C(C(CC(=O)N1)C2=CC=C(C=C2)C(F)(F)F)C(=O)NC3=C(C=C4C(=C3)C=NN4)F
Summary of the method: as §1

[15] = compound: CC1=C(C2=C(C=C1)C(=O)C3=CC=CC=C3N2CCCN)C
Summary of the method: as §1

Measured: log2 fold change

CALB1 (UniProt P05937)
UniProt P05937, sequence (P05937 whole entry, looked up): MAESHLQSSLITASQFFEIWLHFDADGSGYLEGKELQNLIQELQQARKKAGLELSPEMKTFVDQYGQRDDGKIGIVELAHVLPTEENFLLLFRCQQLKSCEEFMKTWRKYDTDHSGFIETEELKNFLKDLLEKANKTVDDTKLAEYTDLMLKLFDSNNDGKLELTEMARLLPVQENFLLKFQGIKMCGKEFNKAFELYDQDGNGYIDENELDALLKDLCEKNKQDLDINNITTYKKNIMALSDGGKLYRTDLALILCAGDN
active: [12] -0.245
inactive: erlotinib -0.011 | [1] -0.001 | [2] 0.067 | [3] 0.032 | [4] -0.033 | [5] 0.055 | [6] -0.01 | [7] 0.027 | [8] 0.019 | [9] -0.026 | IRAK-1-4 Inhibitor I 0.016 | ibrutinib -0.033 | [10] 0.017 | ralimetinib -0.078 | [11] -0.052 | [13] -0.017 | pinometostat -0.043 | [14] 0.055 | [15] -0.148

CAMSAP1 isoform 3 (UniProt Q5T5Y3)
inactive: erlotinib -0.084 | [1] 0.023 | [2] -0.014 | [3] -0.013 | [4] 0.058 | [5] 0.007 | [6] 0.035 | [7] -0.078 | [8] -0.016 | [9] 0.006 | IRAK-1-4 Inhibitor I -0.076 | ibrutinib -0.069 | [10] -0.29 | ralimetinib -0.031 | [11] -0.062 | [12] -0.078 | [13] 0.031 | pinometostat 0.121 | [14] -0.056 | [15] 0.108

CDC37L1 (UniProt Q7L3B6)
UniProt Q7L3B6, sequence (Q7L3B6 whole entry, looked up): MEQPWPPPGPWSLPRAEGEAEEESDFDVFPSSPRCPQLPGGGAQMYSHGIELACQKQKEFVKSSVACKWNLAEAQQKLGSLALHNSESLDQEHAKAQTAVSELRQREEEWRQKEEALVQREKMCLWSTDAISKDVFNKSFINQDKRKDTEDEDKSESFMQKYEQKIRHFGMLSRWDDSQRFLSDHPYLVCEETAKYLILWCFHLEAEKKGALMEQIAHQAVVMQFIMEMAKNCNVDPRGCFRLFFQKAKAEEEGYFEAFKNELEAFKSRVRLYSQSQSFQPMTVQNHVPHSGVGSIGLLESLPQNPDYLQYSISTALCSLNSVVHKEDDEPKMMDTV
inactive: erlotinib -0.069 | [1] 0.008 | [2] -0.007 | [3] -0.035 | [4] 0.054 | [5] 0.068 | [6] 0 | [7] -0.012 | [8] 0.203 | [9] 0.357 | IRAK-1-4 Inhibitor I 0.004 | ibrutinib -0.018 | [10] -0.012 | ralimetinib -0.059 | [11] -0.118 | [12] -0.004 | [13] 0 | pinometostat -0.015 | [14] 0.062 | [15] -0.281

CCDC9 (UniProt Q9Y3X0)
active: [15] 0.296
inactive: erlotinib 0.017 | [1] -0.116 | [2] -0.036 | [3] 0.047 | [4] -0.045 | [5] 0.034 | [6] 0.027 | [7] -0.02 | [8] 0.062 | [9] 0.034 | IRAK-1-4 Inhibitor I -0.05 | ibrutinib 0.078 | [10] 0.173 | ralimetinib 0.031 | [11] 0.053 | [12] 0.105 | [13] 0.087 | pinometostat -0.024 | [14] 0.021

CDK11B (UniProt P21127)
UniProt P21127, sequence (P21127 whole entry, looked up): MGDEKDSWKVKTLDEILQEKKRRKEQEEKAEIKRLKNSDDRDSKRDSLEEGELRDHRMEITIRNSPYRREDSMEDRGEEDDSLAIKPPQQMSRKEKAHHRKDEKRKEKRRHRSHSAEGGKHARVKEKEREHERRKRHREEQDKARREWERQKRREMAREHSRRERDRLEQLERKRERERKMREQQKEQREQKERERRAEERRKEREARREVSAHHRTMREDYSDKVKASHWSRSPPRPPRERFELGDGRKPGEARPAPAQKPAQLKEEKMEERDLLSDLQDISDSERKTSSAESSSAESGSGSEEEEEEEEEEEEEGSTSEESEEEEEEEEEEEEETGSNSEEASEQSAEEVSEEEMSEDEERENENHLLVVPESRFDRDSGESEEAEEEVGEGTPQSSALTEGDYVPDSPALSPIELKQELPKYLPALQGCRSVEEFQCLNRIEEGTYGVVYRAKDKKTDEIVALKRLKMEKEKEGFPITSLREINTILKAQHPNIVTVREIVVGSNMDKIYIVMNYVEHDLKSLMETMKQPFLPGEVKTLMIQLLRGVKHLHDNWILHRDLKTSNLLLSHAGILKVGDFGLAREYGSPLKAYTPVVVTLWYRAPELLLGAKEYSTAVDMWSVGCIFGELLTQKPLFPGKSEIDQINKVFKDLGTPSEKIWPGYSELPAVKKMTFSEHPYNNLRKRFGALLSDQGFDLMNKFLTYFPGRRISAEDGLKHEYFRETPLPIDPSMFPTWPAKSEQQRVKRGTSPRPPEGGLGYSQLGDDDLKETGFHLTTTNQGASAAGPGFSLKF
inactive: erlotinib 0.044 | [1] 0.006 | [2] -0.139 | [3] 0.063 | [4] 0.035 | [5] -0.033 | [6] -0.042 | [7] -0.049 | [8] -0.033 | [9] -0.058 | IRAK-1-4 Inhibitor I -0.151 | ibrutinib -0.026 | ralimetinib 0.04 | [11] -0.006 | [12] -0.116 | [13] 0.076 | pinometostat -0.11 | [14] -0.009
active: [10] 2.34 | [15] -0.366

CA1 (UniProt P00915)
inactive: erlotinib -0.025 | [1] 0.022 | [2] 0.03 | [3] 0.006 | [4] -0.079 | [5] 0.009 | [6] 0.064 | [7] 0.004 | [8] 0.018 | [9] 0.054 | IRAK-1-4 Inhibitor I 0.068 | ibrutinib -0.02 | [10] 0.003 | ralimetinib 0.017 | [11] -0.031 | [12] 0.119 | [13] -0.011 | pinometostat -0.006 | [14] -0.019 | [15] -0.043

CLPX (UniProt O76031)
inactive: erlotinib -0.062 | [1] 0.056 | [2] 0.01 | [3] 0.004 | [4] -0.009 | [5] 0.036 | [6] -0.008 | [7] -0.034 | [8] -0.03 | [9] -0.003 | IRAK-1-4 Inhibitor I 0.002 | [10] 0.006 | ralimetinib -0.03 | [11] -0.02 | [12] 0.048 | [13] -0.055 | pinometostat -0.026 | [14] 0.004 | [15] 0.012

COCH (UniProt O43405)
UniProt O43405, sequence (O43405 whole entry, looked up): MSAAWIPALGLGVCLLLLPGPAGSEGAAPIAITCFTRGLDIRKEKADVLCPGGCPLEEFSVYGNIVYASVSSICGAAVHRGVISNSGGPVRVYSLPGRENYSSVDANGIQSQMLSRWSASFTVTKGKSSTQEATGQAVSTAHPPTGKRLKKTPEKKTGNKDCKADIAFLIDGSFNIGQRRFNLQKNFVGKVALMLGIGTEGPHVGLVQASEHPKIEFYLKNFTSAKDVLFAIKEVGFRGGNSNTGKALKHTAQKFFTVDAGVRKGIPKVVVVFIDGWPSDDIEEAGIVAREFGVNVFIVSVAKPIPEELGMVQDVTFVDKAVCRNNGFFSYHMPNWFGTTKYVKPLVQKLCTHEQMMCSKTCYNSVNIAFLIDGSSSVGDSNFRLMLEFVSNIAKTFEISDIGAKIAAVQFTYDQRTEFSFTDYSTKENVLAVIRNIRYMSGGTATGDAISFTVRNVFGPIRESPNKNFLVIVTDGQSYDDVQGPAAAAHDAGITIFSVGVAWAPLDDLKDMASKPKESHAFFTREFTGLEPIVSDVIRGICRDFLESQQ
inactive: erlotinib -0.083 | [1] -0.028 | [2] -0.044 | [3] 0.007 | [4] -0.098 | [5] 0.007 | [6] -0.002 | [7] -0.072 | [8] -0.043 | [9] -0.101 | IRAK-1-4 Inhibitor I 0.001 | ibrutinib 0.058 | [10] 0.045 | ralimetinib 0.041 | [12] 0.021 | [13] -0.019 | pinometostat 0.043 | [14] -0.072 | [15] -0.353
active: [11] 0.331

CIT isoform 4 (UniProt O14578)
inactive: erlotinib -0.015 | [1] 0.045 | [2] -0.044 | [3] 0 | [4] -0.176 | [5] 0.13 | [6] -0.027 | [7] -0.002 | [8] -0.037 | [9] 0.021 | IRAK-1-4 Inhibitor I -0.013 | ibrutinib -0.057 | ralimetinib -0.008 | [11] -0.077 | [12] -0.021 | [13] 0.045 | pinometostat -0.005 | [14] 0.045 | [15] 0.118
active: [10] -0.462

C9orf64 (UniProt Q5T6V5)
UniProt Q5T6V5, sequence (Q5T6V5 whole entry, looked up): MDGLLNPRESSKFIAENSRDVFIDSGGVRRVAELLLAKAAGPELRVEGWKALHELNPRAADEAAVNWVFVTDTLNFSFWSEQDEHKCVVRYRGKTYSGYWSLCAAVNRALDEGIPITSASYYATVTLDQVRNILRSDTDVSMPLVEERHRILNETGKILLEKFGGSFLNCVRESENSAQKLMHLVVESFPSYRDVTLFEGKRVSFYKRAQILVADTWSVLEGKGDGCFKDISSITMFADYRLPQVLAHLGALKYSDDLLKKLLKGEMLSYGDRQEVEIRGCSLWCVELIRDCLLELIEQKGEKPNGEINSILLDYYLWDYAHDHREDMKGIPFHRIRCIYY
inactive: erlotinib 0.046 | [1] 0.142 | [2] 0.009 | [3] 0.065 | [4] 0.117 | [5] 0.017 | [6] 0.054 | [7] -0.037 | [8] -0.001 | [9] -0.039 | IRAK-1-4 Inhibitor I -0.041 | ibrutinib -0.03 | [10] -0.019 | ralimetinib -0.018 | [11] -0.181 | [12] -0.288 | [13] 0.012 | pinometostat 0.053 | [14] 0.02 | [15] -0.097

CHD3 isoform 3 (UniProt Q12873)
UniProt Q12873, sequence (Q12873 whole entry, looked up): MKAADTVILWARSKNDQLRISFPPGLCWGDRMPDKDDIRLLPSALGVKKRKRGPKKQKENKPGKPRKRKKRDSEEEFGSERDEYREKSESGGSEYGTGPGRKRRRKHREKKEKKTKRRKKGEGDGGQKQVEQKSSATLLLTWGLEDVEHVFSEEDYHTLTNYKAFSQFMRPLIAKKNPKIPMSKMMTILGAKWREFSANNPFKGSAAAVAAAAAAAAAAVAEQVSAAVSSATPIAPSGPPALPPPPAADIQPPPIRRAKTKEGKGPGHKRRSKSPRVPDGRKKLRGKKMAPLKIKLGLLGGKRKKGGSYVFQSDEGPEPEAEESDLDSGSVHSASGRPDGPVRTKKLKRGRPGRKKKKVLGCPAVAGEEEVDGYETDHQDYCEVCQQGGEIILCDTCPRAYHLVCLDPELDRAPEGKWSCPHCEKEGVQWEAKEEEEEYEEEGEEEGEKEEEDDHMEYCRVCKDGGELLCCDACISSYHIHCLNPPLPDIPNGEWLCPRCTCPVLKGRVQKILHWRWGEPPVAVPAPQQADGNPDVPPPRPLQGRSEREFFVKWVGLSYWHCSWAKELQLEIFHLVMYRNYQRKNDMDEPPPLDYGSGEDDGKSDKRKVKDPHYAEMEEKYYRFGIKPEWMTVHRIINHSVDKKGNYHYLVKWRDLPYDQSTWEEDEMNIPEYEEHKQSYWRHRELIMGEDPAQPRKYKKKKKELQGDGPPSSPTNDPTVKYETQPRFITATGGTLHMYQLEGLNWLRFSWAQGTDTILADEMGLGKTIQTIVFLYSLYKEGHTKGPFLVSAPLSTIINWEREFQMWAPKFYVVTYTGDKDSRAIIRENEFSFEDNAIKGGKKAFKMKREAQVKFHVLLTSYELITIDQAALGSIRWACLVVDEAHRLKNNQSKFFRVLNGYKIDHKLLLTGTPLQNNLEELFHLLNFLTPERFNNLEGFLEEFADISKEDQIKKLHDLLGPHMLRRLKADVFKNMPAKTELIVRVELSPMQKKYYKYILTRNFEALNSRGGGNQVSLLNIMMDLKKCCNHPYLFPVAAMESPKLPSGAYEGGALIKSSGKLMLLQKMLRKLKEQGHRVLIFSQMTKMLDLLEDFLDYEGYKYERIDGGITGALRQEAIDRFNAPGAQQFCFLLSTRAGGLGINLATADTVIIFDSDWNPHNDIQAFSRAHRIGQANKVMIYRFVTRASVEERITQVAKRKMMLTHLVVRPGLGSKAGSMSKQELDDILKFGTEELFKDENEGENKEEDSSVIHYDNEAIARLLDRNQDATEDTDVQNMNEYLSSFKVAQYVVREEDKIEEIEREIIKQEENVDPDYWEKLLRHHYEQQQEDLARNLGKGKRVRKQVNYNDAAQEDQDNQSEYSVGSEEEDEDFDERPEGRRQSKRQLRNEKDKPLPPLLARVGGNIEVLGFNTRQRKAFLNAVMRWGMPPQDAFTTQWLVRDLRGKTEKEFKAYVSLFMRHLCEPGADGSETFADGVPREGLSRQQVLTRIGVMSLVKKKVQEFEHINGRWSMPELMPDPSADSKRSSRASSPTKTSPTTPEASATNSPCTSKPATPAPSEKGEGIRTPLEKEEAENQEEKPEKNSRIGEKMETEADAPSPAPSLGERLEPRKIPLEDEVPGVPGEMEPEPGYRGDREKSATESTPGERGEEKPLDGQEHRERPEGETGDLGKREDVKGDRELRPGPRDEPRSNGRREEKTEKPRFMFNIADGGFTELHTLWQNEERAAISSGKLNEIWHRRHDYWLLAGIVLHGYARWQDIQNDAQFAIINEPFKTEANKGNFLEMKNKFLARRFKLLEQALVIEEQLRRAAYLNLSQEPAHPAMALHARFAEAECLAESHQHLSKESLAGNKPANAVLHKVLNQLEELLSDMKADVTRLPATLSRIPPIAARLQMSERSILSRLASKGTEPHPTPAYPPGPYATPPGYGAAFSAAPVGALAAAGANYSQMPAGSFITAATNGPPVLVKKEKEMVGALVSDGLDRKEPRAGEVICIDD
inactive: erlotinib -0.052 | [1] 0.148 | [2] 0.005 | [3] -0.062 | [4] 0 | [5] 0.034 | [6] 0.388 | [7] -0.123 | [8] -0.125 | [9] -0.093 | IRAK-1-4 Inhibitor I -0.052 | ibrutinib -0.1 | [10] -0.284 | ralimetinib 0.36 | [11] -0.075 | [12] -0.319 | [13] 0.186 | pinometostat 0.071 | [14] 0.125 | [15] -0.009

CFAP36 isoform 2 (UniProt Q96G28)
UniProt Q96G28, sequence (Q96G28 whole entry, looked up): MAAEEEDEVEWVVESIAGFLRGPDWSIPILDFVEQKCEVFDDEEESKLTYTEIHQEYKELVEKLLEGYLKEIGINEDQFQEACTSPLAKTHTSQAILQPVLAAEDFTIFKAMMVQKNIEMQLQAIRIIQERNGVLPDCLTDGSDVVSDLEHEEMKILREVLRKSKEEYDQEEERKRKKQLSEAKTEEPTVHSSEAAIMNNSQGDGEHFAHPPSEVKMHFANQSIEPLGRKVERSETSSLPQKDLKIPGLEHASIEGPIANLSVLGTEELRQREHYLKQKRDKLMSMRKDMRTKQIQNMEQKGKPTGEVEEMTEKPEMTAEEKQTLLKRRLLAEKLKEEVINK
inactive: erlotinib 0.048 | [1] -0.11 | [2] -0.046 | [3] 0.005 | [4] 0.059 | [5] 0.042 | [6] -0.068 | [7] 0.007 | [8] 0.127 | [9] -0.111 | IRAK-1-4 Inhibitor I -0.183 | ibrutinib -0.022 | [10] 0.001 | ralimetinib 0.053 | [11] -0.012 | [12] -0.09 | [13] 0.065 | pinometostat 0.024 | [15] 0.103

CDKN2AIP (UniProt Q9NXV6)
active: [15] 0.241
inactive: erlotinib 0.017 | [1] -0.018 | [2] 0 | [3] 0.056 | [4] 0.018 | [5] 0.009 | [6] 0.036 | [7] 0.007 | [8] -0.006 | [9] -0.021 | IRAK-1-4 Inhibitor I -0.057 | ibrutinib 0.039 | [10] 0.062 | ralimetinib 0.059 | [11] 0.01 | [12] 0.056 | [13] -0.04 | pinometostat 0.032 | [14] -0.056

CDAN1 (UniProt Q8IWY9)
active: [15] -0.398
inactive: erlotinib -0.031 | [1] 0.048 | [2] -0.171 | [3] -0.011 | [4] 0.039 | [5] 0.066 | [6] 0.019 | [7] -0.057 | [8] 0.109 | [9] 0.03 | IRAK-1-4 Inhibitor I 0.057 | ibrutinib -0.001 | [10] -0.044 | ralimetinib -0.036 | [11] -0.168 | [12] -0.051 | [13] -0.006 | pinometostat 0.026 | [14] 0.009

CETN2 (UniProt P41208)
UniProt P41208, sequence (P41208 whole entry, looked up): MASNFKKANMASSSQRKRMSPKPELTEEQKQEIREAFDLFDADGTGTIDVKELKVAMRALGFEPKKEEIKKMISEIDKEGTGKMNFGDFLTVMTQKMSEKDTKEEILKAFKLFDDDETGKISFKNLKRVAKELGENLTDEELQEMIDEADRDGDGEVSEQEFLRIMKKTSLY
inactive: erlotinib 0.121 | [1] -0.015 | [2] -0.002 | [3] 0.017 | [4] -0.058 | [5] 0.03 | [6] -0.058 | [7] -0.113 | [8] 0.039 | [9] 0.049 | IRAK-1-4 Inhibitor I -0.067 | ibrutinib 0.006 | [10] -0.019 | ralimetinib -0.012 | [11] 0.074 | [12] 0.17 | [13] 0.043 | pinometostat 0.011 | [14] 0.075 | [15] -0.045

CDK5RAP1 (UniProt Q96SZ6)
active: [1] -0.555
inactive: erlotinib 0.076 | [2] 0.046 | [3] -0.025 | [4] 0.134 | [5] -0.03 | [6] 0.069 | [7] 0.078 | [8] 0.072 | [9] -0.029 | IRAK-1-4 Inhibitor I -0.067 | ibrutinib 0.018 | [10] 0.111 | ralimetinib -0.057 | [11] -0.055 | [12] -0.066 | [13] -0.015 | pinometostat 0.025 | [14] -0.038 | [15] 0.099
